# Rows were chosen to be rich in hits. Some 3.7% of all compounds tested hit in one or more screens of this group.
# Kir21 inh: Kir2.1 (mouse) channel inhibition. P35561. HEK293-Kir2.1, FluxOR thallium flux fluorescence; hits give low values. B-score at 10 µM. hit rate 0.85% among 310,000. AID 1672;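 active = fluorescence ratio B-score at or below minus 3 SD of library scores, with starting-brightness B-score within 2 SD, cut at about -4.2 in these data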;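 note: channel flux triggered by added potassium and thallium sulfate stimulus; B-score of peak minus minimum fluorescence over baseline after thallium stimulus; more negative B-score means stronger Kir2.1 block with less thallium influx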
# Target sequence (P35561 whole entry, looked up): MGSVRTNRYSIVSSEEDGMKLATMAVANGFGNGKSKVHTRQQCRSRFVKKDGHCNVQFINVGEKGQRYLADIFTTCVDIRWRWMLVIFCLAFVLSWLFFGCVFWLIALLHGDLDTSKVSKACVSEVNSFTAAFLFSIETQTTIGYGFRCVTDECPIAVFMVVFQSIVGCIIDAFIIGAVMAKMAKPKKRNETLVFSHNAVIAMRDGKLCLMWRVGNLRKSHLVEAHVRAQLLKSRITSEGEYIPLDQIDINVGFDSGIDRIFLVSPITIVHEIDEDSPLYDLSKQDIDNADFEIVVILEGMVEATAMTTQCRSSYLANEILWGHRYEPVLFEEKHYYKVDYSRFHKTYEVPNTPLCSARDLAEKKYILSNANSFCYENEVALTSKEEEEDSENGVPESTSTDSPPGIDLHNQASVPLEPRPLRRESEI
# TMEM16A inh: mouse TMEM16A channel inhibition, primary screen | Q8BHY3 | HEK293 TMEM16A/YFP iodide influx fluorescence, ionomycin | normalized B-score (activity score, 25-100; higher = stronger inhibition) at 10 µM | hit rate 1.2% among 310,000;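 active = ratio plate-corrected score three or more library SD toward inhibition, starting fluorescence score within five deviations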;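 note: score derived from kinetic fluorescence span divided by baseline fluorescence per well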
# CHT PAM: allosterically activates the human high affinity choline transporter. CHT-expressing cells, membrane potential dye, choline EC20; hits give high values; LV-AA mutant CHT in HEK293 cells. B-score at 10 µM. hit rate 0.49% among 310,000. AID 488977;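 active = initial fluorescence not abnormally high and integrated response B-score, plate-corrected, over 3 SD above library mean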
# GPR7 antagonist: antagonists of human GPR7 (neuropeptides B/W receptor 1); hit rate 1.1% among 290,000; P48145; GPR7-expressing cells, fluorescence antagonist assay; inhibition, % at 4.4 µM; in the data active = inhibition above about 16%, passing the limit was not always enough;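 note: cells stimulated with the agonist NPW; 0% = agonist with vehicle and 100% = vehicle without agonist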
# TMEM16A act: activates or potentiates the mouse TMEM16A chloride channel; Q8BHY3; B-score at 10 µM; hit rate 0.3% among 340,000; HEK293 TMEM16A/YFP-H148Q/I152L, iodide quench fluorescence; hits give low values; AID 623877;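 active = fluorescence-ratio B-score plate-corrected deviation score at least 3 library SD below zero, with starting fluorescence score within 5 deviations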;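 note: channel opened by trigger with iodide after compound preincubation; score built on the fluorescence ratio of max minus min over baseline; more negative score means more quench and so TMEM16A activation or potentiation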
# CHT inh: human CHT choline transport inhibition | CHT-expressing cells, membrane potential dye, choline response; hits give low values | B-score at 10 µM | hit rate 0.86% among 310,000 | AID 488975;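 active = B-score over 3 SD under the library average, and starting fluorescence ratio not unusually high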;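 note: choline stimulus applied at its EC90 after an EC20 pre-addition; B-score computed on integrated fluorescence ratio after choline addition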
# GPR7 antag conf: confirmation of human GPR7 antagonists | shares compounds with GPR7 antagonist | GPR7-expressing cells, calcium fluorescence antagonist mode | inhibition, % at 4.4 µM | hit rate 52% among 2,400; in the data active = inhibition above about 24%;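 note: stimulated with the GPR7 agonist NPW; 0% = agonist plus vehicle and 100% = vehicle alone without agonist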
# MCHR1 antag: MCHR1 (human) antagonism in GPR7 counter-screen; shares compounds with GPR7 antagonist; MCHR1-expressing cells, fluorescence antagonist assay; inhibition, % at 4.4 µM; hit rate 62% among 2,400; AID 2148; in the data active = inhibition above about 22%;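 note: 0% = vehicle with agonist and 100% = vehicle without agonist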
# Numbers without * were called inactive; i = inactive; . = no result given.
SMILES,Kir21 inh,TMEM16A inh,CHT PAM,GPR7 antagonist,TMEM16A act,CHT inh,GPR7 antag conf,MCHR1 antag
CCOC(=O)Cc1csc(NC(=O)COc2ccc(N(C)S(=O)(=O)c3ccc(C)cc3)cc2)n1,-1.1,i,i,32*,i,i,27*,67*
CCc1ccc(S(=O)(=O)N2CCN(c3ncccn3)CC2)cc1,-0.64,i,i,26*,i,i,16,15
COc1cccc(C(=O)Nc2ccc(S(=O)(=O)Nc3cc(C)nc(C)n3)cc2)c1,-0.08,i,i,0,i,i,.,.
CCCN1CCN(C(=O)c2c(Cl)cnn2C)CC1,0.09,i,i,-16,i,i,.,.
NNc1nc(Nc2ccccc2)nc(Nc2ccccc2)n1,-0.84,i,i,-2,i,i,.,.
CCc1ccc(OCC(=O)Nc2ccc3c(c2)COC3=O)cc1,-0.01,i,i,36*,i,i,21,37*
CN(C)c1ccc(/C=C2\Oc3ccc(C#Cc4cccc(N)c4)cc3C2=O)cc1,.,.,.,.,i,.,.,.
Cc1ccc(C2CC(c3ccc(F)cc3)Nc3nc(N)nn32)cc1 (stereo not given),-0.61,i,i,21*,i,i,21,8
CCc1ccc(NC(=O)C2(c3ccccc3)CC2(Cl)Cl)cc1 (stereo not given),1.3,i,i,29*,i,i,65*,76*
Cc1ccccc1-c1cc(C(=O)NCC2CC2)nn1CC1CC(c2cccc([N+](=O)[O-])c2)=NO1 (stereo not given),.,.,.,.,i,.,.,.
Nc1c(Br)cc2c([nH]c(=O)c3ccccc32)c1Br,.,.,.,.,i,.,.,.
CC1CCCC(C)N1S(=O)(=O)c1ccc(NC(=O)CNC2CCCC2)cc1 (stereo not given),0.8,i,i,54*,i,i,23,6
CC(=O)c1ccc(N2CCN(C(=O)c3cccc(Oc4ccccc4)c3)CC2)cc1,0.93,i,i,23*,i,i,34*,53*
COC(=O)c1ccc(C(C(=O)NC2CCCCC2)N(Cc2ccccc2)C(=O)Cc2cccs2)cc1 (stereo not given),-0.95,i,i,1,i,i,.,.
O=C(Nc1ccc(F)c(Cl)c1)Nn1cnnc1,-0.52,i,i,-12,i,i,.,.
O=C(c1ccc([N+](=O)[O-])s1)N1CCN(c2ccc(C(F)(F)F)cn2)CC1,0.11,i,i,36*,i,i,47*,58*
O=C(c1ccccc1)c1c2c(cc3sc4ccccc4[n+]13)-c1cccc3cccc-2c13,.,100*,i,21*,i,i,18,32*
Cc1nn(CC(=O)Nc2ccccc2C(F)(F)F)c(=O)c2cccn12,-1.6,i,i,31*,i,i,9,1
O=C(CN1C2=NCCN2c2ccccc21)C12CC3CC(CC(C3)C1)C2,0.59,i,i,42*,i,i,40*,32*
O=C(c1nnsc1S(=O)c1ccc(Cl)cc1)N1CCOCC1 (stereo not given),-7*,.,.,25*,i,.,37*,92*
O=C(c1cn(-c2ccccc2)nc1-c1cccs1)N1CCOCC1,0.4,i,i,-3,i,i,.,.
CC(C)c1ccc(NC(=O)COC(=O)c2nn(C)c(=O)c3ccccc23)cc1,.,.,.,.,i,.,.,.
Nc1nc(Cl)cc(N2CCCC2)n1,0.1,i,i,-5,i,i,.,.
Clc1ccc2c(c1)C(N1CCNCC1)Cc1ccccc1S2 (stereo not given),-14*,25*,i,28*,i,i,53*,65*
CCOc1ccccc1NC(=O)Nc1ccc2c(c1)OCO2,-0.25,i,i,-1,i,i,.,.
SMILES,Kir21 inh,TMEM16A inh,CHT PAM,GPR7 antagonist,TMEM16A act,CHT inh,GPR7 antag conf,MCHR1 antag
COc1ccc(C=O)cc1CSc1nnc(COc2cccc3cccnc23)o1,-4.9*,i,i,24*,i,i,10,27*
Cc1cc(Cl)cc(C)c1OCCOCCNCc1ccccc1,-12*,i,i,27*,i,i,35*,28*
CC(C)C1(CCNC(=O)c2cccs2)CCOC(C)(C)C1 (stereo not given),-0.1,i,i,-10,i,i,.,.
O=C(CCCn1c(=O)[nH]c2ccccc2c1=O)NC1CCCCCC1,-0.05,i,i,20,i,i,.,.
CN(c1ccccc1)S(=O)(=O)c1ccc(NC(=O)c2ccc(-c3ccccc3)cc2)cc1,1.3,i,i,-14,i,i,.,.
Cc1nc2cc(NC(=O)c3ccc(S(=O)(=O)N(C)c4ccccc4)cc3)ccc2o1,0.06,i,i,45*,i,i,63*,81*
O=C(COC(=O)Cn1[nH]c(=O)c2ccccc2c1=O)NNC(=O)c1ccccc1,.,.,.,.,i,.,.,.
COc1ccc(C=O)cc1COc1ccc([N+](=O)[O-])c(C)c1,-0.25,i,i,23*,i,i,49*,44*
Cn1cnc([N+](=O)[O-])c1Sc1ccc(C(C)(C)C)cc1,-1.3,i,i,27*,i,i,38*,26*
COc1ccc(Nc2nnc(-c3ccc(O)cc3)c3ccccc23)cc1,-0.02,i,i,61*,i,i,71*,74*
CC(C(=O)Nc1nccs1)c1ccc([N+](=O)[O-])cc1 (stereo not given),-0.21,i,i,37*,i,i,18,10
Cn1cccc1-c1nc2ccccc2[nH]1,0.77,i,i,-14,i,i,.,.
CCc1ccc(C2CC(c3ccccc3C)n3nc(N)nc3N2)cc1 (stereo not given),0.53,i,i,25*,i,i,11,4
COc1ccccc1NC(=O)CSc1nc2ccccc2n1C(C)=O,-0.24,i,i,21*,i,i,-6,17
CCCCCCCOC(=O)C[N+](C)(C)CCOC1CC2CCC1(C)C2(C)C (stereo not given),-8.2*,.,.,28*,i,.,67*,87*
